Source: PubChem BioAssay AID463173 (ICCB-Longwood Screening Facility, Harvard Medical School, 2010)
In all, about 52,000 compounds went through this assay and about 4,300 (8.3%) were called active. Only a selection was taken, and actives are over-represented in it overall. Unmarked numbers belong to inactive results. No stated cut-off is given here; in the data, active means survival mostly below about 52% (no sharp cut-off); inactive means mostly above about 56%.

Test system: DeltatarO mutant
Test: growth inhibition of S. aureus wild type versus tarO mutant, primary screen, teichoic acid synthesis inhibitors, RN4220, OD600 (AID 463173)
Details: OD600, 18 h, active compounds read low, screened at 18.75 µg/mL (by protocol)

| SMILES | survival |
| --- | --- |
| CCC(=O)N1CCc2cc(Br)cc(S(=O)(=O)NCCc3ccccc3)c21 | 43% (active) |
| CC(=O)N1CCc2c(sc3nc(SCC(C)C)n(-c4ccc(F)c(Cl)c4)c(=O)c23)C1 | 63% |
| Cn1ncc2c(Nc3cccc(F)c3)ncnc21 | 117% |
| COc1ccc(NC(c2ccc(F)cc2)c2nnc(-c3ccccc3Cl)o2)cc1Cl (stereo not given) | 78% |
| COc1cccc(-c2ccc(-c3noc(-c4ccccc4Br)n3)c(OC)n2)c1 | 37% |
| COc1cccc(CNC(=O)c2cc3c(s2)-c2ccccc2OC3)c1 | 42% (active) |
| Cc1ccc(OCc2cc(=O)n3cc(C)sc3n2)c(C)c1 | 59% |
| COC(=O)c1c(NC(=O)COc2c(C)cccc2C)sc2c1CCCC2 | 2% (active) |
| Cn1c(=O)c2c(nc(NCc3ccccc3)n2Cc2ccc(Cl)c(Cl)c2)n(C)c1=O | 42% |
| Cc1ccc(Cl)cc1NC(=O)COC(=O)CC(C)(C)CC1=NS(=O)(=O)c2ccccc2N1 | 84% |
| CCC(=O)NC1CC(=O)N(c2ccc3c(c2)OCCO3)C1 (stereo not given) | 82% |
| O=C(CSc1oc(-c2ccccc2)nc1S(=O)(=O)c1ccc(Br)cc1)c1ccccc1 | 58% |
| COc1ccc(CCNC(=O)CCc2cn(Cc3ccc(C)cc3)c3ccccc23)c(OC)c1OC | 52% |
| O=C(Nc1cccc(Cl)c1)C1CCN(c2nc3ccccc3nc2C(F)(F)F)CC1 | 70% |
| O=C(Nc1nnc(S(=O)(=O)N2CCCC2)s1)c1ccccc1Cl | 117% |
| CCOc1ccc(NC(=O)CSc2nc3c([nH]c4ccccc43)c(=O)n2-c2cc(C)cc(C)c2)cc1 | 89% |
| CCN(CC)CCC(=O)c1ccc(OC(C)C)cc1 | 92% |
| O=C(Nc1ccc(Cl)cc1)C1CCN(c2nc3ccccc3nc2C(F)(F)F)CC1 | 25% (active) |
| CC[n+]1c(C)sc2sc3ccccc3c21 | 68% |
| Cc1ccc(NC(=O)c2sc3nc(-c4cc5ccccc5oc4=O)[nH]c(=O)c3c2C)c(C)c1 | 39% (active) |
| CCOc1ccc(NC(=O)c2c(NC(=O)Cc3ccccc3)sc3c2CCC(C)C3)cc1 (stereo not given) | 46% |
| Cc1ccc(Cn2c(=O)n(CC3CCC(C(=O)N4CCOCC4)CC3)c(=O)c3sccc32)cc1 (stereo not given) | 75% |
| CCOc1ccc(-n2c(SCC(=O)NC3CCCCC3)nc3c([nH]c4ccccc43)c2=O)cc1 | 92% |

| SMILES | survival |
| --- | --- |
| CCOc1ccccc1CNC(=O)c1cc2oc3ccccc3c2n1CC | 2% (active) |
| COc1ccc(CNC(=O)CCC2N=C3c4ccccc4N=C(SCc4ccccc4F)N3C2=O)cc1 (stereo not given) | 37% (active) |
| COc1nc(C)ccc1-c1noc(-c2ccccc2)n1 | 102% |
| N#Cc1c(NC(=O)c2ccccc2)oc(-c2ccccc2)c1-c1ccccc1 | 56% |
| c1ccc(CNCC2COc3ccccc3O2)cc1 (stereo not given) | 114% |
| Cc1nc2sccn2c(=O)c1S(=O)(=O)Nc1cc(C(F)(F)F)ccc1Cl | 69% (active) |
| Cc1ccccc1NC(=O)c1c(NC(=O)c2ccccc2)sc2c1CCC2 | 126% |
| COc1ccc(-c2nn(-c3ccccc3)cc2C2NC(=O)NC(C)=C2C(=O)OC(C)C)cc1Cl (stereo not given) | 106% |
| CCc1ccccc1NC(=O)c1cc(-c2ccc(Cl)s2)nc2ccccc12 | 71% |
| O=C(c1nc(-c2ccc(Cl)cc2)n2c1CCCCC2)N1CCN(c2ccccc2)CC1 | 88% |
| CCOC(=O)c1cnc2ccc(OC)cc2c1NCCc1ccc(OC)c(OC)c1 | 65% |
| CC1Oc2ccccc2N(CC(=O)NCC2CCCO2)C1=O (stereo not given) | 83% |
| CC(C)CCNC(=O)c1cnc2sc(N3CCCCCC3)nn2c1=O | 78% |
| COC(=O)c1ccc(CSc2nc3c([nH]c4ccccc43)c(=O)n2-c2cc(C)cc(C)c2)o1 | 8% (active) |
| CCOc1ccc(NC2=NCCC(=O)N2Cc2cccs2)cc1 | 83% |
| COc1cc(CN(C(=O)COc2ccccc2Cl)c2ccccn2)cc(OC)c1OC | 72% |
| CCSC1=C(C#N)C2(CCCCC2)C(C#N)=C(N)N1 | 68% |
| O=C(Cc1ccccc1)Nc1nnc2n1CCS2 | 71% |
| COc1ccc(C(=O)Oc2c(Sc3ccc(C)cc3)c(C)nn2C(C)(C)C)cc1OC | 115% |
| CCCSc1nc2sc3c(c2c(=O)n1-c1ccc(C)c(Cl)c1)CCN(C(C)=O)C3 | 81% |
| Cc1ccc2c(c1)N(C(=O)N1CCC(C(=O)NC3CCCCCC3)CC1)CCO2 | 82% |
| CCOC(=O)c1c(C)c(-c2ccccc2)n(CC(=O)Nc2cc(C)cc(C)c2)c1C | 80% |
| CCSc1nnc2n(-c3cccc(C)c3)c(=O)c3c4c(sc3n12)CCCC4 | 71% |

| SMILES | survival |
| --- | --- |
| COc1ccc(C)cc1Nc1nc(-c2cccc(Cl)c2)c2c(n1)-c1ccccc1OC2 | 68% |
| Cc1ccc2nc(-c3ccc(N4CCOCC4)cc3)c(Nc3ccccc3C)n2c1 | 71% |
| CCC(=O)N1c2ccccc2CC1C(=O)N1CCN(c2cccc(Cl)c2)CC1 (stereo not given) | 77% |
| CCOc1ccc(NC(=O)CCS(=O)(=O)c2ccc3nc(C)sc3c2)cc1 | 55% |
| CC(C)c1ccc(OCC(=O)Nc2ccc(S(=O)(=O)Nc3ncccn3)cc2)cc1 | 75% |
| O=C(NCC(c1cccnc1)N1CCc2ccccc2C1)C(=O)Nc1ccc(F)cc1F (stereo not given) | 107% |
| Cc1ccccc1OCCCCn1nnc2sc3c(c2c1=O)CCC(C)C3 (stereo not given) | 65% |
| CCCCNc1nc2c(c(=O)n(Cc3ccc(Cl)cc3)c(=O)n2C)n1C | 56% |
| CC(C)OCCCN1C(=O)c2[nH]nc(-c3ccccc3O)c2C1c1ccc(OCc2ccccc2)cc1 (stereo not given) | 28% (active) |
| Cc1ccc(NS(=O)(=O)c2ccc3c(c2)[C@H]2C=CC[C@H]2[C@@H](c2ccc(F)cc2)N3)cc1C | 58% |
| COc1ccc(C2C=C(c3ccccc3)Nc3nc(NS(=O)(=O)c4ccccc4)nn32)cc1 (stereo not given) | 25% (active) |
| O=c1ccc2cc(S(=O)(=O)NCc3ccc(Cl)cc3)ccc2[nH]1 | 91% |
| CC(C)=NNS(=O)(=O)c1ccc(N2CCCC2=O)cc1 | 71% |
| O=C(OCc1cc(=O)n2c3c(sc2n1)CCCC3)c1cccc(NC(=O)c2ccccc2F)c1 | 115% |
| CCOC(=O)N1CCC(NC(=O)c2cnn(-c3cccc(C)c3)c2-n2cccc2)CC1 | 85% |
| Cc1cc(=O)n2nc(N3CCC(C(=O)Nc4ccc(Br)cc4F)CC3)sc2n1 | 94% |
| Cc1nn(-c2ccccc2)c2sc(C(=O)N(Cc3ccco3)C(C)C(=O)NC3CCCCC3)cc12 (stereo not given) | 60% (active) |
| CCOC(=O)c1cnc2cc(F)c(F)cc2c1Nc1ccccc1O | 156% |
| COCCNc1nc(NCc2ccccc2OC)c2cnn(C)c2n1 | 69% |
| CC(=O)c1ccc(C(=O)N(Cc2cccnc2)c2nc3c(Cl)cccc3s2)cc1 | 91% |
| CCOC(=O)c1ccccc1NC(=O)c1cn(CC(C)C)c(=O)c2cc(OC)c(OC)cc12 | 53% |
| CCc1ccc(CNC(=O)CN2C(=O)c3cccnc3Oc3ccc(C)cc32)cc1 | 72% |
| N#Cc1ccc(C(=O)N2CCN(c3nc4ccc(F)cc4s3)CC2)cc1 | 72% |

| SMILES | survival |
| --- | --- |
| Cc1ccc(S(=O)(=O)c2c(Nc3ccc(C)c(C)c3)sc(C(=O)c3ccc4c(c3)OCO4)c2N)cc1 | 125% |
| Cc1oc(-c2ccc(Cl)cc2)nc1Cn1c(=O)cc(C)c2c(C)nn(-c3cccc(F)c3)c21 | 82% |
| COc1ccc(CNC(=O)CN(C)S(=O)(=O)c2ccc3[nH]c4c(c3c2)CCCC4)cc1 | 70% |
| Cc1ccc(-n2ncc3c(NC4CCCCC4)ncnc32)cc1 | 88% |
| CC(=O)c1cccc(NC(=O)Cn2c(SCC(=O)Nc3ccc(F)cc3)nc3ccccc32)c1 | 20% (active) |
| O=C(Cn1cc(SCc2ccc(Br)cc2)c2ccccc21)N1CCCCC1 | 80% |
| O=C(Cn1nc(-c2ccccc2)ccc1=O)NCC1COCCO1 (stereo not given) | 92% |
| CC(=O)Nc1ccc(S(=O)(=O)N2CCC(c3ccncc3)CC2)cc1 | -5% (active) |
| Cc1ccc(CCNC(=O)CCn2c(=O)c3cccn3c3ccc(F)cc32)cc1 | 39% (active) |
| O=C(NCCc1cccs1)c1ccc(Cn2c(SCc3ccccc3)nc3cccnc32)cc1 | 99% |
| CCN(C(=O)Cn1c(=O)n(-c2ccccc2)c(=O)c2ccc(C(=O)NCc3ccc4c(c3)OCO4)cc21)c1cccc(C)c1 | 84% |
| COc1ccccc1CNc1ncnc2c1c(-c1ccccc1)cn2-c1ccc(Br)cc1 | 80% |
| COC(=O)c1ccc(Cn2c(=O)cc(C)c3c(C)nn(C)c32)cc1 | 66% |
| CC(C)(C)OC(=O)N1CCC(c2c(C(=O)NCCN3CCC(Cc4ccccc4)CC3)cnn2-c2ccccc2)CC1 | 80% |
| COc1cn(CC(=O)Nc2c(C)cc(C)cc2C)c(CN2CCCCC2)cc1=O | 98% |
| COCCCNC(=O)CSc1nc2cc3c(cc2c(=O)n1CCCCCC(=O)NCc1ccc(OC)cc1)OCO3 | 6% (active) |
| CN(C)c1ccc(CNC(=O)CN(C)S(=O)(=O)c2ccc3c(c2)c(=O)n(C)c(=O)n3C)cc1 | 97% |
| COc1cc(NC(=O)Cn2c(=O)n(Cc3ccco3)c(=O)c3oc4ccccc4c32)cc(OC)c1 | 38% (active) |
| Cc1cc(=O)n(Cc2ccccc2)c2c1c(C)nn2C | 20% (active) |
| CCOC(=O)c1cc2c(=O)n3ccccc3nc2n(Cc2ccco2)c1=NC(=O)c1c(F)cccc1Cl | 42% |
| CCCCCn1c(CCCNC(=O)c2ccccc2)nc2ccccc21 | 59% |
